In all, about 68,000 sequences were measured (“fluorescence intensity (a.u.)”: median about 9,100, highest 2% from about 16,000 on). The full list was thinned out, with the highest values kept by preference.
biological target: OsWRKY34 (Oryza sativa, UniProt Q0JBA9 1-250); assay: protein-binding microarray (RPBM); PBS, 2% BSA, 51.3 ng/ul salmon testes DNA, 50 uM zinc acetate, 200 nM TF, 25 C, 1 h; high values mean tight binding; conditions: protein: recombinant; tags: N-terminal polyhistidine and DsRed monomer fusion (pET32a); label: CyDye5-dUTP incorporated in the synthesized complementary strand; 3' TTTTT single-stranded linker to array surface; dsDNA, one strand shown
How it was run: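 The binding signal is fluorescence intensity per array feature (arbitrary units). Readings came from an Axon 4000B scanner after a washed, 2% BSA-blocked, double-stranded custom Agilent array had been incubated for 1 h at 25 °C with 200 nM protein and 50 µM zinc acetate. The protein was a Ni–NTA-purified transcription factor fused N-terminally to polyhistidine and DsRed, expressed in E. coli BL21-CodonPlus.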

Chain of OsWRKY34 (Q0JBA9 entry or part of it): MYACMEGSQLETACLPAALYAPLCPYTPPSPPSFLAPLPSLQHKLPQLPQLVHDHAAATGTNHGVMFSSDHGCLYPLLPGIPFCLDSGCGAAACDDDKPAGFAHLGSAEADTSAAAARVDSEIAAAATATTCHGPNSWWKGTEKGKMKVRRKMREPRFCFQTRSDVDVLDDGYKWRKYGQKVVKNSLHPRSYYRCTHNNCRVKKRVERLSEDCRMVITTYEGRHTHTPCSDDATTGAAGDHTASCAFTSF

Sequence	binding signal
TGGGAGGGTTTCTGATCATCAGCTGTCCTCTTTACCGGCACGGAGTCACCTAGTGCAG	11300 fluorescence intensity (a.u.)
TTGTTTATTTAAGGTGTGATTGTATTTGGATCATGTTTTGCGGAGTCACCTAGTGCAG	8980 fluorescence intensity (a.u.)
ACGCTGTTGATTTTTTTAAACATGTTTGACCGTTCGTCTTCGGAGTCACCTAGTGCAG	13200 fluorescence intensity (a.u.)
TGGTGTTGTCGGTGTGTGGGTGGTGATATACTTTTTTTTTCGGAGTCACCTAGTGCAG	11600 fluorescence intensity (a.u.)
TAGGTAGGGTGGTGGCGGGCGGGCTCCCGCAGCCAGTGGCCGGAGTCACCTAGTGCAG	11100 fluorescence intensity (a.u.)
CAAATTCTAGACTTTTTGGTGGGTTGCGTGCGAGGGGTGGCGGAGTCACCTAGTGCAG	10500 fluorescence intensity (a.u.)
GTGTGTTGGAGCTGCCGGTGTGTGGGTGGGGTTATTTTTTCGGAGTCACCTAGTGCAG	25100 fluorescence intensity (a.u.)
CGTCGGGGTTGGGGTTGGGGCTGGGGCCGGCGCCGACGCCCGGAGTCACCTAGTGCAG	13400 fluorescence intensity (a.u.)
TCCCATCACACACACCACCGCTCCGCTCCATGTCGCACCACGGAGTCACCTAGTGCAG	8350 fluorescence intensity (a.u.)
AATTAACATCACCAATCAGCAATCACCAACCTTGTCATCTCGGAGTCACCTAGTGCAG	8970 fluorescence intensity (a.u.)
TCCTCTTCGCCGGCTGCCGCTCCTCTCCCCGCTCGTCTTTCGGAGTCACCTAGTGCAG	9440 fluorescence intensity (a.u.)
TGGTTTGGTTGTGGTAGATCTTTTTTACTTATTGCTACCACGGAGTCACCTAGTGCAG	15800 fluorescence intensity (a.u.)
CACCTGACCCATTCTTGCTTACCTTATATTTAGCATACTCCGGAGTCACCTAGTGCAG	8160 fluorescence intensity (a.u.)
TTTTATTCAATATATGTATATAGGTATCTTTGGTTGTTTTCGGAGTCACCTAGTGCAG	8320 fluorescence intensity (a.u.)
TCGTGGTGGTGGTGGTGGTGGAAGTTAGGGTTTGAGGGTTCGGAGTCACCTAGTGCAG	17300 fluorescence intensity (a.u.)
AAGGTCGTTGACTTTTTATTCGTCCTCGTCTAATTTCTCCCGGAGTCACCTAGTGCAG	33600 fluorescence intensity (a.u.)
TCTGCCTTGAAGTGGTACCGTGGGTGGGAGGGTAGTTATGCGGAGTCACCTAGTGCAG	11500 fluorescence intensity (a.u.)
ACCTTTTTAAATATTTGACACTGTCGACTTTTTAGCACATCGGAGTCACCTAGTGCAG	9730 fluorescence intensity (a.u.)
GCTACCATCGTCACCGCCTCAACCAAGCTACCCGTGTCTCCGGAGTCACCTAGTGCAG	10400 fluorescence intensity (a.u.)
CCTAGCCCTAATTGATCCTTGCCTCGATGTTTTCCCTCCGCGGAGTCACCTAGTGCAG	10100 fluorescence intensity (a.u.)
CGTTTCAAAATATTTAACACCGTTGACTTTTTAGTACGTGCGGAGTCACCTAGTGCAG	31100 fluorescence intensity (a.u.)
ATGTGGGTGTGGCATTGTTGGTGTCGGCTGCGCCGCAGCCCGGAGTCACCTAGTGCAG	9630 fluorescence intensity (a.u.)
GTCGGTGGAGCGGCCCTTTTTATTTCTGTGGGAGGAGGGTCGGAGTCACCTAGTGCAG	9300 fluorescence intensity (a.u.)
TTTTTTGTTTTTTCTTTGAATTCTTTCCTTACGATTTTTGCGGAGTCACCTAGTGCAG	13400 fluorescence intensity (a.u.)
TTTGGTTCACGCGGCGCGGGCGGGGAGTGGGAGGGGCATGCGGAGTCACCTAGTGCAG	24100 fluorescence intensity (a.u.)
GCGGTGGAGAGTGGTGGGAGGTTGGGGAGAAGGCGGCGGCCGGAGTCACCTAGTGCAG	14800 fluorescence intensity (a.u.)

Source: paper PMC7819943, “Rice protein-binding microarrays: a tool to detect cis-acting elements near promoter regions in rice”
